# Results from paper PMC6925144, “A prospective compound screening contest identified broader inhibitors for Sirtuin 1” (Scientific Reports, 2019).
# Whole data set: some 3,200 compounds, median “TSA(with NAD+) / Primary screening (TSA) / delta Tm (K)” near -0.04, cut for the highest 2% near 0.37. The full list was thinned out, with the highest values kept by preference.
# Biological target: NAD-dependent deacetylase Sirtuin 1 (human, UniProt Q96EB6)
# Assay: primary screen, delta tm
# Set-up: single well (n = 1, as 'the same TSA')
# Conditions: 10 µM
# Description: A total of 3,192 compounds extracted from the proposed lists were first screened by thermal shift assay (TSA), which determined a melting temperature shift (ΔTm) of Sirtuin 1 upon the addition of a test compound at a concentration of 10 µM (n = 1) with primary hit criteria of ΔTm > 0.45 K or ΔTm < −1.5 K. Primary hits (48 compounds) were retested in the same assay at three concentrations (5, 10, 20 µM, n = 4) for hit confirmation and for dose-dependency check. Secondary hits (41 compounds) were checked their selectivity for Sirtuin 1 based on counterscreening on unrelated protein targets (bovine carbonic anhydrase (CA) and recombinant SH2 domain of hABL1 kinase (ABL1)) at three different concentrations (5, 10, 20 µM, n = 4), which yielded 38 hit compounds, hereafter referred to as TSA hits. The TSA screening above was conducted in the absence of NAD+. As noted, the structure of Sirtuin 1 is different in the presence of NAD+ and substrate. The chemical profile of TSA hits found from the different conditions could be different. […] As a result, 39 TSA hits were found.
# NAD-dependent deacetylase Sirtuin 1, sequence (Q96EB6 2-747 limits assumed): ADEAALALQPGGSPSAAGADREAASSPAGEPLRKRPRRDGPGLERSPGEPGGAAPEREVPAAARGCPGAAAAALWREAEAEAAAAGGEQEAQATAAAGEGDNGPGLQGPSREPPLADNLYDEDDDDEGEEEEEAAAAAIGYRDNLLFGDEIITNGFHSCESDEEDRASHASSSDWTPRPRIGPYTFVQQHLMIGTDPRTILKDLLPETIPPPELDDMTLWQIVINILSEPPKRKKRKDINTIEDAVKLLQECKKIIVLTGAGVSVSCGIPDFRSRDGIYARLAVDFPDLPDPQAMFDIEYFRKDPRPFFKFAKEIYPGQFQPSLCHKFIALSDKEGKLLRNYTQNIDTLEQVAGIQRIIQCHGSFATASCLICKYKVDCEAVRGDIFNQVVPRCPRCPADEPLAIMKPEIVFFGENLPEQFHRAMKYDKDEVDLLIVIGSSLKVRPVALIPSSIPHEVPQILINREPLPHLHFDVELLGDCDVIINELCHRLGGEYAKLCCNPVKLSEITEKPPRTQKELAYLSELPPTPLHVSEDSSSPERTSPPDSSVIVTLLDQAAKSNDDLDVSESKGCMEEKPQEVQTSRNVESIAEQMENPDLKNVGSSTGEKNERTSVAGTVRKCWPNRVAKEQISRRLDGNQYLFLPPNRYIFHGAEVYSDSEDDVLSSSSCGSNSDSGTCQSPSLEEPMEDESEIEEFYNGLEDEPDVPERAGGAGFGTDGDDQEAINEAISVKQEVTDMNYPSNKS
row,SMILES,TSA(with NAD+) / Primary screening (TSA) / delta Tm (K)
1,O=C(Nc1ccc(Oc2ncccn2)cc1)c1ccc(S(=O)(=O)Nc2ccc(F)cc2)cc1,0.06
2,CC1COCCN1c1ncnc2ccsc12 (stereo not shown),0.03
3,Cn1cc(CCC(=O)NCC(=O)O)c2ccccc21,-0.16
4,O=C(CCc1ccccc1)Nc1ccccc1Cc1ccccc1,-0.06
5,Cc1c(C=C2C(=O)NC(=S)NC2=O)c2ccccn2c1C(=O)c1cccc([N+](=O)[O-])c1,-0.03
6,Nc1nc(COC(=O)c2cccc(NC(=O)c3cccs3)c2)nc(Nc2ccccc2)n1,0.42
7,Cc1nc(N2CCC(C(N)=O)CC2)c2c3c(sc2n1)CCC3,0.01
8,NC(=O)c1csc(C(=O)NCCc2cc(F)cc3c2OCOC3)c1,-0.03
9,O=C(Nc1cccc(S(=O)(=O)N2CCOCC2)c1)c1cn(-c2ccccc2)nc1-c1ccc(F)cc1,0.39
10,Cc1ccc(N(C)S(=O)(=O)c2cccc(C(=O)Oc3ccc4c(C)cc(=O)oc4c3)c2)cc1,0.16
11,COCC(C)N (stereo not shown),-0.04
12,Cc1cccc(C(=O)OCc2ccc(C(=O)Nc3ccccc3)cc2)c1,-0.03
13,CC(N)C(N)=O (stereo not shown),-0.19
14,COc1ccc(N(C)S(=O)(=O)c2cccc(C(=O)Nc3ccc(Br)c(C(F)(F)F)c3)c2)cc1,0.69
15,Cc1ccc(-n2nnnc2SCc2nc3c(cnn3-c3ccccc3)c(=O)[nH]2)cc1,-0.11
16,Cc1ccc(NC(=O)COC(=O)c2ccc(-n3nnc4ccccc43)c([N+](=O)[O-])c2)cc1C,0.35
17,Cc1ccc(-c2nn(-c3ccccc3)cc2C(=O)Nc2cccc(S(=O)(=O)N3CCOCC3)c2)cc1,0.26
18,CCCCCCCCNC(=O)/C(C#N)=C/c1c[nH]c2ccccc12,0.43
19,C=C(Br)CN,0.06
20,COc1ccc(-c2csc3nc(C)nc(N4CCN(C5CCS(=O)(=O)C5)CC4)c23)cc1OC (stereo not shown),-0.09
21,Cc1n[nH]c(=O)c(C(=O)NNC(=O)CC23CC4CC(CC(C4)C2)C3)c1C,0.19
22,CC(C)Cn1c(SCC(=O)Nc2sc3c(c2C(N)=O)CCC3)nnc1N1CCOCC1,-0.18

row,SMILES,TSA(with NAD+) / Primary screening (TSA) / delta Tm (K)
1,Cc1sc2nc(-c3cccs3)nc(N3CCC(C(N)=O)CC3)c2c1C,0.53
2,Cc1ccc(C(=O)Nc2nc3ccc(NS(=O)(=O)c4ccc5c(c4)CCC(=O)N5)cc3s2)s1,0.46
3,Cc1cccc(-n2ccnc2SCC(=O)Nc2ccc(S(=O)(=O)Nc3nccs3)cc2)c1C,0.13
4,CC(=O)Nc1ccc(NC(=O)c2cccc(S(=O)(=O)N(C)c3ccc(C)cc3)c2)cc1,-0.04
5,CCc1cc2c(N3CCN(Cc4ccc5c(c4)OCO5)CC3)nc(C)nc2s1,-0.04
6,O=C(NCC1CCCO1)Nc1ccc(NC(=O)c2ccccn2)cc1 (stereo not shown),0.06
7,Cc1c(CCC#N)c(Cl)n2c(nc3ccccc32)c1C#N,-0.03
8,CN(c1ccccc1)S(=O)(=O)c1cccc(NC(=O)CNc2cccc3ccccc23)c1,0.41
9,Cc1nn(-c2ccc(F)cc2)c(C)c1CNCc1ccccc1,-0.23
10,Cc1nc(N2CCC(C(N)=O)CC2)c2c3c(sc2n1)CCCCC3,0.66
11,CN(c1ccccc1)S(=O)(=O)c1cccc(NC(=O)c2ccc(C(N)=O)cc2)c1,-0.01
12,COc1ccccc1-c1noc(C(C)NC(=O)C(C)NC(C)=O)n1 (stereo not shown),-0.01
13,O=C(NN/C=C1/C(=O)N(c2cccc(C(F)(F)F)c2)C(=O)c2ccccc21)c1cccc(S(=O)(=O)Nc2ccccc2Cl)c1,0.99
14,O=C1/C(=C/c2cccc(O)c2)Oc2cc(O)ccc21,-0.14
15,O=C(CN1CCCCCC1=O)N1CCN(c2cnccn2)CC1,-0.04
16,Cc1ccc(OCc2nc3ccccc3n2Cc2ccccc2)cc1,-0.21
17,NC(=O)C1CCCN(c2ncnc3sc4c(c23)CCCC4)C1 (stereo not shown),-0.15
18,NC(=O)c1cccc(NC(=O)c2cc3c(s2)-c2ccccc2CC3)c1,0.88
19,Cc1cccc(NS(=O)(=O)c2cccc(C(=O)OCC(=O)NC(=O)NC34CC5CC(CC(C5)C3)C4)c2)c1,0.46
20,COc1ccc(N(C)S(=O)(=O)c2cccc(C(=O)Nc3ccc4ccccc4c3)c2)cc1,0.65
21,CC(OC(=O)c1cccc(S(=O)(=O)NCc2ccccc2)c1)C(=O)NC12CC3CC(CC(C3)C1)C2 (stereo not shown),0.16
22,O=C1CCc2cc(NC(=O)c3cccnc3)ccc2N1,-0.13

row,SMILES,TSA(with NAD+) / Primary screening (TSA) / delta Tm (K)
1,COc1ccc(N(C)S(=O)(=O)c2cccc(C(=O)Nc3ccc(C)cc3)c2)cc1,0.11
2,COc1ccc(N(C)S(=O)(=O)c2cccc(C(=O)Nc3ccc(-n4cnnn4)cc3)c2)cc1,0.76
3,O=C(COC(=O)C1=COCCO1)Nc1cccc2ccccc12,0.09
4,Cc1ccc(C(=O)Nc2ccc(NC(=O)NCC3CCCO3)cc2)cn1 (stereo not shown),0.55
5,COc1ccc(CC(=O)NCCNC(=O)c2ccc(C)c(F)c2)cc1,-0.13
6,O=c1c2ccncc2ncn1CC(O)c1cccc(Cl)c1 (stereo not shown),-0.03
7,Cc1sc2ncnc(N3CCC(C(=O)N4CCC(C(N)=O)CC4)CC3)c2c1C,-0.03
8,O=C(CC12CC3CC(CC(C3)C1)C2)NN/C=C1/C(=O)N(Cc2ccccc2)C(=O)c2ccccc21,0.19
9,O=C(COC(=O)c1cc(-c2ccc(Cl)cc2)nc2ccccc12)NNC(=O)c1cccs1,0.16
10,COc1ccc(NC(=O)c2ccc(NC(=O)c3cnoc3C)cc2)cc1OCc1cccnc1,0.05
11,CC1CCc2sc(C(=O)Nc3ccccc3Cc3ccccc3)cc2C1 (stereo not shown),-0.13
12,COc1ccc(N(C)S(=O)(=O)c2cccc(C(=O)Nc3ccc(Br)cc3)c2)cc1,1.36
13,COc1ccc(N(C)S(=O)(=O)c2cccc(C(=O)Nc3ccc4c(C)cc(=O)oc4c3)c2)cc1,-0.09
14,O=C(COC(=O)C1=COCCO1)Nc1cccc2c1C(=O)c1ccccc1C2=O,0.01
15,CCn1nnc2cc(C(=O)N3CCN(C(c4ccc(F)cc4)c4ccc(F)cc4)CC3)ccc21,-0.22
16,CN(c1ccccc1)S(=O)(=O)c1cccc(NC(=O)COC(=O)C23CC4CC(CC(C4)C2)C3)c1,0.13
17,COc1ccc(N(C)S(=O)(=O)c2cccc(C(=O)Nc3ccc(OC)c(OC)c3)c2)cc1,-0.04
18,CN(c1ccccc1)S(=O)(=O)c1cccc(NC(=O)CCCc2c[nH]c3ccccc23)c1,0.39
19,COc1ccc(NC(=O)c2ccccc2NC(=O)COC(=O)C23CC4CC(CC(O)(C4)C2)C3)cc1,-0.04
20,COc1ccc(C(=O)NC2CCCC2(C)CO)cc1-c1ccccn1 (stereo not shown),-0.23
21,O=C1NC(=S)NC(=O)C1=Cc1cn(-c2ccccc2)nc1-c1cc2ccccc2o1,0.56
22,O=C(O)c1cnc2c(c1)c(=O)[nH]c(=O)n2Cc1ccccc1,-0.13

row,SMILES,TSA(with NAD+) / Primary screening (TSA) / delta Tm (K)
1,Cc1sc2nc(CN3CCCC3)nc(N3CCC(C(N)=O)CC3)c2c1C,0.12
2,COc1ccc(-c2cc(NC(=O)CCNC(=O)c3ccc(Cl)cc3)ccc2OC(F)F)cc1,0.45
3,Cc1nc(-c2ccc(CCNC(=O)c3ccc(NC(N)=O)cc3)s2)cs1,0.08
4,CC(=O)N1N=C(c2ccccc2)CC1c1ccc(Br)cc1 (stereo not shown),-0.08
5,NC(=O)NCc1ccc(C(=O)Nc2nc(-c3c[nH]c(C(N)=O)c3)cs2)cc1,0.11
6,CN(c1ccccc1)S(=O)(=O)c1cccc(NC(=O)c2cc(Cl)nc3ccccc23)c1,0.16
7,Cc1ccc(N(C)S(=O)(=O)c2cccc(C(=O)Nc3ccc(Br)c(C)c3)c2)cc1,0.73
8,c1ccc(CN2CCCCCC2)c(CNc2ccc3nnnn3n2)c1,-0.04
9,COc1cccc(C(C)NCc2ccc3[nH]c(=O)[nH]c3c2)c1 (stereo not shown),-0.08
10,CN1C(=O)c2oc3ccccc3c(=O)c2C1c1ccccc1F (stereo not shown),0.01
11,Cc1ccc(N(C)S(=O)(=O)c2cccc(C(=O)Nc3ccncc3)c2)cc1,-0.15
12,NCCC[C@@H](N)C(=O)O,-0.08
13,CN(CCC#N)C(=O)C(C)(C)c1ccccc1,-0.08
14,CCOC(=O)C1=C(COC(=O)c2sc(-c3ccco3)nc2-c2ccccc2)NC(=O)NC1,0.06
15,CC1CCC(C(N)=O)CN1c1ncnc2ccsc12 (stereo not shown),0.05
16,CCOc1ccc(NC(=O)CN(C)Cc2ccc(C(=O)Nc3ccccc3)cc2)cc1OCC,-0.02
17,COc1ccc(N(C)S(=O)(=O)c2cccc(C(=O)Nc3ncc(C(N)=O)s3)c2)cc1,-0.03
18,N#CC(C(=O)c1ccc(NS(=O)(=O)c2ccccc2)cc1)c1nc(-c2ccccn2)cs1 (stereo not shown),0.47
19,COc1ccc(NC(=O)c2cccc(S(=O)(=O)N(C)c3ccc(OC)cc3)c2)cc1,-0.02
